Targets with a hit are over-represented here; the source holds about 7,900 in all. About 0.6% of all pairs of compound and target were hits.
Tests used:
Assay in all cases: log2 fold change, soluble protein after heating vs DMSO (PISA); higher = thermal stabilisation; K562 cells, 10 uM, 30 min; active = over 0.2 and 3.5 SD of the protein, either way, in both replicates (recomputed)
bafetinib = compound: Cc1ccc(NC(=O)c2ccc(CN3CC[C@H](N(C)C)C3)c(C(F)(F)F)c2)cc1Nc1nccc(-c2cncnc2)n1 [bafetinib]
Procedure, shortened: (§1)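 K562 cells at 2×10^6 cells/mL were treated for 30 min with 10 μM compound, and aliquots were heated for 3 min over 48°C-58°C before pooling. Extraction used PBS with 0.5% NP-40 at 4°C, and soluble protein was the supernatant after 21,000xg for 90 min, measured by TMTpro 16plex LC-MS/MS with channel sums equalised. Thermal stability values, relative to control samples and from duplicates, are log2 fold changes.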

[1] = compound: Cc1cccc(CC(=O)N2CCc3c2ccc(-c2cn(C)c4ncnc(N)c24)c3F)n1
Procedure, shortened: as §1

nilotinib = compound: Cc1cn(-c2cc(NC(=O)c3ccc(C)c(Nc4nccc(-c5cccnc5)n4)c3)cc(C(F)(F)F)c2)cn1 [nilotinib]
Procedure, shortened: as §1

[2] = compound: Cc1nc(Nc2n[nH]c3c2CN(C(=O)N[C@H](CN(C)C)c2ccccc2)C3(C)C)c2sccc2n1
Procedure, shortened: as §1

dasatinib = compound: Cc1nc(Nc2ncc(C(=O)Nc3c(C)cccc3Cl)s2)cc(N2CCN(CCO)CC2)n1 [dasatinib]
Procedure, shortened: as §1

[3] = compound: Cc1ncc(-c2ccnc(Nc3ccc(S(C)(=O)=O)cc3)n2)n1C(C)C
Procedure, shortened: as §1

[4] = compound: Cn1cc(-c2ccc3c(c2)CCN3C(=O)Cc2cccc(C(F)(F)F)c2)c2c(N)ncnc21
Procedure, shortened: as §1

[5] = compound: Cn1cc(-c2ccc3nnc(C(F)(F)c4ccc5ncccc5c4)n3n2)cn1
Procedure, shortened: as §1

tipifarnib = compound: Cn1cncc1[C@@](N)(c1ccc(Cl)cc1)c1ccc2c(c1)c(-c1cccc(Cl)c1)cc(=O)n2C [tipifarnib]
Procedure, shortened: as §1

mubritinib = compound: FC(F)(F)c1ccc(/C=C/c2nc(COc3ccc(CCCCn4ccnn4)cc3)co2)cc1 [mubritinib]
Procedure, shortened: as §1

Measured: log2 fold change

ACP1 isoform 2 (UniProt P24666)
Sequence of UniProt P24666 (P24666 whole entry, looked up): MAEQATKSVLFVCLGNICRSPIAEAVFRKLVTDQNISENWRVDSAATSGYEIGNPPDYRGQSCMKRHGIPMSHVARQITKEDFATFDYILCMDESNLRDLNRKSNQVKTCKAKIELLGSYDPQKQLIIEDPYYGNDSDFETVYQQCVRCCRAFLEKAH
inactive: bafetinib 0.037 | [1] 0.036 | nilotinib 0.039 | [2] -0.063 | dasatinib -0.126 | [3] -0.049 | [4] -0.044 | [5] 0.022 | tipifarnib -0.146 | mubritinib 0.042

ALDH9A1 (UniProt P49189)
Sequence of UniProt P49189 (P49189 whole entry, looked up): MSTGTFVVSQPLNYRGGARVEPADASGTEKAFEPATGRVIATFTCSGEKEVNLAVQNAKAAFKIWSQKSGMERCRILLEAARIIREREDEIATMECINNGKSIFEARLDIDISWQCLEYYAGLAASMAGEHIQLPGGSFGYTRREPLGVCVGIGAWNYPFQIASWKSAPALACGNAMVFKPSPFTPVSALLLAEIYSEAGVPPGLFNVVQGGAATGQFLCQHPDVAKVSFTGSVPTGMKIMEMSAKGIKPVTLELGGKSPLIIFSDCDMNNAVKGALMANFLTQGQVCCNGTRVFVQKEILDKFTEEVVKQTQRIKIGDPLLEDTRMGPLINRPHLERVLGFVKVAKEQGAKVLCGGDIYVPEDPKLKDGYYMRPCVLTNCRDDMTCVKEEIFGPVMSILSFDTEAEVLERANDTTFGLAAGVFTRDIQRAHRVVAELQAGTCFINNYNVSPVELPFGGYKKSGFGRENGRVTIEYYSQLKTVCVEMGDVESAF
inactive: bafetinib 0.023 | [1] 0.071 | nilotinib -0.08 | [2] -0.046 | dasatinib -0.105 | [3] 0.019 | [4] 0.047 | [5] 0.044 | tipifarnib 0.099 | mubritinib -0.015

ASNS (UniProt P08243)
Sequence of UniProt P08243 (P08243 whole entry, looked up): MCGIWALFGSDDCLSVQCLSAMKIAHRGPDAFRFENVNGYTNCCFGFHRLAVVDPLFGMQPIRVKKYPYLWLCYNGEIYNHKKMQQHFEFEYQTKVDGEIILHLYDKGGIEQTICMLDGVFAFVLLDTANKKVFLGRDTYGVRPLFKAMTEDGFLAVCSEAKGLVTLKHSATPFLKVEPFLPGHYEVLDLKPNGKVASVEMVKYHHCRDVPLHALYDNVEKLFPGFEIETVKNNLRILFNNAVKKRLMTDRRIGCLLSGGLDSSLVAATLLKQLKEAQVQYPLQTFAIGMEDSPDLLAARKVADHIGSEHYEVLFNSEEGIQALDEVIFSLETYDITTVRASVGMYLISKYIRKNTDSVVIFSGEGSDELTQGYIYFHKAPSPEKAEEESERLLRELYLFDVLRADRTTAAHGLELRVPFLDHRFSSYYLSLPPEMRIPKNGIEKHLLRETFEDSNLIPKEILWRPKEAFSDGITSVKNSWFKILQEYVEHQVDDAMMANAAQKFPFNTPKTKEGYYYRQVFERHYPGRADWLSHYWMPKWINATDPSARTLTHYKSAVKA
inactive: bafetinib -0.055 | [1] 0.02 | nilotinib 0.002 | [2] 0.021 | dasatinib 0 | [3] -0.003 | [4] 0.034 | [5] 0.015 | tipifarnib -0.033 | mubritinib 0.012

ARAF (UniProt P10398)
inactive: bafetinib -0.015 | [1] 0.01 | nilotinib -0.021 | dasatinib -0.031 | [3] 0.009 | [4] 0.007 | [5] -0.003 | tipifarnib 0.144 | mubritinib -0.092
active: [2] -0.236

APOH (UniProt P02749)
active: bafetinib -1.07
inactive: [1] 0.083 | nilotinib 0 | [2] 0.031 | dasatinib -0.281 | [3] 0.392 | [4] 0.145 | [5] -0.167 | tipifarnib 0.085 | mubritinib -0.346

ATP1A4 (UniProt Q13733)
Sequence of UniProt Q13733 (Q13733 whole entry, looked up): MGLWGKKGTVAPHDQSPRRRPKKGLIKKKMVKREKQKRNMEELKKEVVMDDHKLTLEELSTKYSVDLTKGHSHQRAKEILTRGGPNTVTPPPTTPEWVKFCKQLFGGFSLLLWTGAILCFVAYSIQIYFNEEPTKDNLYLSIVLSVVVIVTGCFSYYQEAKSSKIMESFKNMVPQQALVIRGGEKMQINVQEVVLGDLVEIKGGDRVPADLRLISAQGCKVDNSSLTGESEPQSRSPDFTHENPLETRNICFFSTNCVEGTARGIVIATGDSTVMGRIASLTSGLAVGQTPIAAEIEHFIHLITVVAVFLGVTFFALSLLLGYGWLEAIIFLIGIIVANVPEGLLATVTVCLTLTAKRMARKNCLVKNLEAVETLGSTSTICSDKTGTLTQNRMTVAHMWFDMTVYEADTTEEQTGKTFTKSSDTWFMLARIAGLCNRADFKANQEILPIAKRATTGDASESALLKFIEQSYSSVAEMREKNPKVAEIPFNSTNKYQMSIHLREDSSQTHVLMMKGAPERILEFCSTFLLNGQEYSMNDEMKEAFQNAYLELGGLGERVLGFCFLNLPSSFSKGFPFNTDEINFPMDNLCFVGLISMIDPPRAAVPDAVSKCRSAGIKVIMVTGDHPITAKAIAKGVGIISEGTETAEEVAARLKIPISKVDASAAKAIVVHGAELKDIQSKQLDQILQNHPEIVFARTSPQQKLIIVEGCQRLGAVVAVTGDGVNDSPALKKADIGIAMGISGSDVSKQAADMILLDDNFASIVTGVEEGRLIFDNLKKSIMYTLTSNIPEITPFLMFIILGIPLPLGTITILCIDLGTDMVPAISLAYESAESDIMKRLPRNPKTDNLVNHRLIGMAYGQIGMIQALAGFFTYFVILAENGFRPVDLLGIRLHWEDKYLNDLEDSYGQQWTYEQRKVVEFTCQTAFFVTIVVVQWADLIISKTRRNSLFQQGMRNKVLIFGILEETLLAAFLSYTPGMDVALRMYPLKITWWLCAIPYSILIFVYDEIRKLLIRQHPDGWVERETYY
inactive: bafetinib 0.038 | [1] 0.036 | nilotinib 0.058 | [2] -0.041 | dasatinib 0.076 | [3] 0.033 | [4] 0.028 | [5] -0.041 | tipifarnib -0.039 | mubritinib 0.001

ALDH18A1 (UniProt P54886)
Sequence of UniProt P54886 (P54886 whole entry, looked up): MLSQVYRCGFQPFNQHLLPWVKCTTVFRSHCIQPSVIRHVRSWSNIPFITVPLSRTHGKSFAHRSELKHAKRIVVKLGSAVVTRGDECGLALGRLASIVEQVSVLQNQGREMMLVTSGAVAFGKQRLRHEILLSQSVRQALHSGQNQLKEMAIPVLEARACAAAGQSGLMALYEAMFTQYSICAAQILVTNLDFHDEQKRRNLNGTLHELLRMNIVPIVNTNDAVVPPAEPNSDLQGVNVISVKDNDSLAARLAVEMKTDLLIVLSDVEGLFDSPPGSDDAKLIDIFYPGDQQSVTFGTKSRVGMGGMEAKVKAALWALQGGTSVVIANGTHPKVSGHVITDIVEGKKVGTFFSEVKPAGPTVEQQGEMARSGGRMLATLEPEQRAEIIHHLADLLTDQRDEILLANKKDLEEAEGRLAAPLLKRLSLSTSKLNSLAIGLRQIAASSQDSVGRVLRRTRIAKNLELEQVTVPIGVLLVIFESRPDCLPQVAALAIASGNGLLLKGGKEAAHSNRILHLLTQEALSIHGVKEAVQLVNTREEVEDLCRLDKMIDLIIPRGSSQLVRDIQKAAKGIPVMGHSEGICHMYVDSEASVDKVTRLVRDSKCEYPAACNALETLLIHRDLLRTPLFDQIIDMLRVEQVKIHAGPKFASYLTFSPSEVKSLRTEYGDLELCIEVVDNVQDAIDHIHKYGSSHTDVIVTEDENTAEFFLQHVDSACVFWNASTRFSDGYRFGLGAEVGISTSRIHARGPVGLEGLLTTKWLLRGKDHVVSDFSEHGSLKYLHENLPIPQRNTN
inactive: bafetinib -0.206 | [1] 0.071 | nilotinib -0.3 | [2] -0.15 | dasatinib -0.133 | [3] 0.042 | [4] -0.202 | [5] -0.128 | tipifarnib -0.141
active: mubritinib -0.561

AAMP (UniProt Q13685)
Sequence of UniProt Q13685 (Q13685 whole entry, looked up): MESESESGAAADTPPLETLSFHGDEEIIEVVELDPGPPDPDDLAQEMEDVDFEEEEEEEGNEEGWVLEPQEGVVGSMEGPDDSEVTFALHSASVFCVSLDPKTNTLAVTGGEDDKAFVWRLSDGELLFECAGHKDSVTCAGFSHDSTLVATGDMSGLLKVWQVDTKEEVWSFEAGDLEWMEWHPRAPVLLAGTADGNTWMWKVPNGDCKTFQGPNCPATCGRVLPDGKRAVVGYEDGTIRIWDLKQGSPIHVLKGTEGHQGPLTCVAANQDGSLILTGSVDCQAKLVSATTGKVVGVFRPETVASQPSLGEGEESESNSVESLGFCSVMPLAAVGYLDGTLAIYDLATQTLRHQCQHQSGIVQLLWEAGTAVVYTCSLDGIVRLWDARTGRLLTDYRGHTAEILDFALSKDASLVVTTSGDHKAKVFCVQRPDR
inactive: bafetinib 0.011 | [1] 0.014 | nilotinib 0.009 | [2] 0.005 | dasatinib 0.04 | [3] 0.012 | [4] -0.038 | [5] -0.028 | tipifarnib -0.026 | mubritinib 0.02

ADK (UniProt P55263)
Sequence of UniProt P55263 (P55263 whole entry, looked up): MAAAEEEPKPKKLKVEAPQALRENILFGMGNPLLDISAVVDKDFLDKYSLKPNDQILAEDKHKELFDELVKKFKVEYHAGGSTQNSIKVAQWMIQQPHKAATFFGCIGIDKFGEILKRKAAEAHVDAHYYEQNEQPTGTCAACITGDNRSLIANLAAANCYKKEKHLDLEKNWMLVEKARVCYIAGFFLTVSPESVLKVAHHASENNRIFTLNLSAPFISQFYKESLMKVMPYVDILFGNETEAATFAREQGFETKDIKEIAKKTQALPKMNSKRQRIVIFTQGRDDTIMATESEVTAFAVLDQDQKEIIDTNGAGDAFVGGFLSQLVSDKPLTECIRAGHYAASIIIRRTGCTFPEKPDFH
inactive: bafetinib 0.201 | [1] 0 | nilotinib 0.122 | [2] 0.208 | [3] 0.07 | [4] 0.006 | [5] 0.241 | tipifarnib 0.291 | mubritinib 0.037
active: dasatinib 0.387

ACSM3 (UniProt Q53FZ2)
inactive: bafetinib 0.009 | [1] -0.061 | nilotinib -0.015 | [2] 0.002 | dasatinib -0.185 | [3] 0.028 | [4] 0.012 | [5] 0.128 | tipifarnib 0.002
active: mubritinib -0.343

BMP2K (UniProt Q9NSY1)
active: [2] 0.534
inactive: bafetinib 0.037 | [1] -0.107 | nilotinib -0.067 | dasatinib 0 | [3] 0.34 | [4] -0.016 | [5] -0.036 | tipifarnib 0.016 | mubritinib -0.042

ATP5ME (UniProt P56385)
inactive: bafetinib -0.071 | [1] -0.051 | nilotinib 0.022 | [2] 0.008 | dasatinib 0.084 | [3] -0.046 | [4] 0.001 | [5] 0.103 | tipifarnib -0.031 | mubritinib 0.023

ACP2 (UniProt P11117)
inactive: bafetinib -0.107 | [1] -0.06 | nilotinib 0.002 | [2] -0.006 | dasatinib 0 | [3] 0.02 | [4] 0.015 | [5] 0.03 | tipifarnib 0.061 | mubritinib -0.008

BRAP (UniProt Q7Z569)
Sequence of UniProt Q7Z569 (Q7Z569 whole entry, looked up): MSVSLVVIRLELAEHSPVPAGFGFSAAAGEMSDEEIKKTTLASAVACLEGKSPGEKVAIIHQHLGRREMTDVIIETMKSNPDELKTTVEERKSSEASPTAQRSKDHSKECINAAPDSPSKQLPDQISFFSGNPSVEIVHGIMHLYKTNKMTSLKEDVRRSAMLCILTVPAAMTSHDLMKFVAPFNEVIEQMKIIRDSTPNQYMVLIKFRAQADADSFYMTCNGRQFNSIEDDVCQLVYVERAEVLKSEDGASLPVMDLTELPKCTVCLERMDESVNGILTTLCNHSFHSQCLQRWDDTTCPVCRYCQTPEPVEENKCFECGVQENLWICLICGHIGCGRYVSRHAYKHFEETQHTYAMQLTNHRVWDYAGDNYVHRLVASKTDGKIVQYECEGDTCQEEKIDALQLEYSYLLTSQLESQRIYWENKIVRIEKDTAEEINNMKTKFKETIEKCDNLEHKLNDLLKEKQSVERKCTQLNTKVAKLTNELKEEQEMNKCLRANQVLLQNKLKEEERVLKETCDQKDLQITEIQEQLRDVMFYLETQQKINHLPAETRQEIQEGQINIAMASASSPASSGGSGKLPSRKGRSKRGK
inactive: bafetinib 0.026 | [1] 0.017 | nilotinib -0.087 | [2] -0.186 | dasatinib -0.097 | [3] -0.116 | [4] -0.067 | [5] -0.066 | tipifarnib -0.04 | mubritinib 0.056

ATP2A3 isoform 2 (UniProt Q93084)
inactive: bafetinib -0.063 | [1] -0.001 | nilotinib -0.057 | [2] -0.064 | dasatinib -0.005 | [3] 0.058 | [4] -0.014 | [5] 0.076 | tipifarnib 0.025 | mubritinib -0.044

ATP9B (UniProt O43861)
inactive: bafetinib -0.042 | [1] -0.042 | nilotinib -0.147 | [2] -0.149 | dasatinib -0.067 | [3] 0.038 | [4] 0.037 | [5] -0.096 | tipifarnib 0.121 | mubritinib 0.069

AIP (UniProt O00170)
inactive: bafetinib 0.017 | [1] 0.02 | nilotinib -0.062 | [2] -0.009 | dasatinib -0.144 | [3] 0.056 | [4] 0.031 | [5] 0.012 | tipifarnib -0.058 | mubritinib 0.015

ATL2 (UniProt Q8NHH9)
inactive: bafetinib 0.026 | [1] 0.034 | nilotinib 0.081 | [2] -0.008 | dasatinib -0.129 | [3] 0.031 | [4] 0.083 | [5] 0.18 | tipifarnib -0.014 | mubritinib 0.104

ANAPC2 (UniProt Q9UJX6)
inactive: bafetinib -0.048 | [1] 0.024 | nilotinib -0.004 | [2] -0.053 | dasatinib -0.04 | [3] 0.003 | [4] -0.005 | [5] -0.036 | tipifarnib -0.005 | mubritinib 0.049

ALDH2 (UniProt P05091)
inactive: bafetinib 0.009 | [1] -0.02 | nilotinib 0.006 | [2] -0.016 | dasatinib -0.034 | [3] 0.019 | [4] 0.072 | [5] 0.059 | tipifarnib -0.005 | mubritinib 0.07

AP2A2 isoform 2 (UniProt O94973)
inactive: bafetinib 0.02 | [1] 0.031 | nilotinib -0.027 | [2] 0.009 | dasatinib 0.062 | [3] -0.018 | [4] 0.006 | [5] -0.074 | tipifarnib -0.006 | mubritinib 0.035

ABCB6 (UniProt Q9NP58)
inactive: bafetinib -0.035 | [1] 0.014 | nilotinib 0.022 | [2] 0.032 | dasatinib -0.001 | [3] 0.024 | [4] 0 | [5] -0.025 | tipifarnib 0.005 | mubritinib 0.001

ARL6IP6 (UniProt Q8N6S5)
Sequence of UniProt Q8N6S5 (Q8N6S5 whole entry, looked up): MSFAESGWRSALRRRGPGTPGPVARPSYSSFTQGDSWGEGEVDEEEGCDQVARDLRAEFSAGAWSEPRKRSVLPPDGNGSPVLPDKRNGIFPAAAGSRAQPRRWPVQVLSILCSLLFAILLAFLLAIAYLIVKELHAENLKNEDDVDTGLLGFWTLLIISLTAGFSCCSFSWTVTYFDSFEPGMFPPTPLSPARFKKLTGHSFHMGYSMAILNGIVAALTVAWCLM
inactive: bafetinib -0.096 | [1] 0.024 | nilotinib -0.027 | [2] 0.019 | dasatinib 0.098 | [3] 0.036 | [4] 0.012 | [5] -0.186 | tipifarnib -0.054 | mubritinib 0.04

ABCC5 (UniProt O15440)
inactive: bafetinib -0.027 | [1] 0.068 | nilotinib -0.21 | dasatinib -0.035 | [3] -0.015 | [4] 0.017 | [5] 0.053 | tipifarnib -0.009 | mubritinib 0.124
active: [2] -0.219

AAR2 (UniProt Q9Y312)
inactive: bafetinib -0.019 | [1] -0.062 | nilotinib 0.058 | [2] 0.009 | dasatinib -0.006 | [3] 0.019 | [4] -0.079 | [5] -0.034 | tipifarnib 0.004 | mubritinib -0.036

AHSA1 (UniProt O95433)
Sequence of UniProt O95433 (O95433 whole entry, looked up): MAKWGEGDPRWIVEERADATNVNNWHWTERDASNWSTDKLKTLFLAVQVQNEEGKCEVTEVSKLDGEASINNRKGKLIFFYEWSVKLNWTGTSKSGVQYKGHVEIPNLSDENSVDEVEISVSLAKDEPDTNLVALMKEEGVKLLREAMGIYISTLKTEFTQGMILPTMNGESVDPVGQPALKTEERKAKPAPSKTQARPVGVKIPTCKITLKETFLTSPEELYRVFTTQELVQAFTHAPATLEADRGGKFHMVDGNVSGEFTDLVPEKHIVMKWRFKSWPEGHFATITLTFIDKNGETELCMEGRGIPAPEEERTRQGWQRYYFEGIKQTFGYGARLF
inactive: bafetinib -0.059 | [1] 0.013 | nilotinib -0.052 | [2] -0.035 | dasatinib -0.096 | [3] -0.018 | [4] 0.065 | [5] 0.009 | tipifarnib -0.056 | mubritinib 0.038

ATAD1 (UniProt Q8NBU5)
inactive: bafetinib -0.007 | [1] 0.048 | nilotinib 0.02 | [2] -0.008 | dasatinib -0.033 | [3] -0.002 | [4] 0.037 | [5] -0.026 | tipifarnib 0.014 | mubritinib -0.028

ATIC (UniProt P31939)
inactive: bafetinib 0.067 | [1] 0.058 | nilotinib 0.158 | [2] -0.033 | dasatinib 0.022 | [3] -0.006 | [4] 0.104 | [5] 0.048 | tipifarnib -0.047
active: mubritinib 0.206

ATG9A (UniProt Q7Z3C6)
inactive: bafetinib -0.048 | [1] -0.013 | nilotinib -0.04 | [2] -0.108 | dasatinib -0.046 | [3] -0.014 | [4] 0.06 | [5] -0.022 | tipifarnib 0.168 | mubritinib 0.042

BRD4 (UniProt O60885)
inactive: bafetinib 0.067 | [1] 0.054 | nilotinib -0.144 | [2] 0.017 | dasatinib -0.094 | [3] -0.233 | [4] 0.011 | [5] -0.046 | tipifarnib -0.09 | mubritinib 0.032

— the supplement of paper PMC10849652
